# Test results from PubChem BioAssay (Tox21).
# Values joined by “and” are separate entries in the source; they are usually repeats but may differ in a detail not shown here. Equal entries are not always repeated. Unmarked numbers belong to inactive results. Results filed as inconclusive are left out. A call without a number means that no potency is given here. Active and inactive are the calls of the source. Unless noted, calls follow the shape of the dose curve; as a rule, active = well fitted curve in the direction sought with a large enough effect in the repeat runs; inconclusive = weak or mixed curves; inactive = no such curve, though single readings can be large; an effect the other way counts as inactive or inconclusive.
# Assay: qHTS assay to identify small molecule antagonists of the estrogen related receptor (ERR) signaling pathway from Tox21 library (AID 1224848); also: nearly all actives have a fitted effect of over 50% in size; also: potency is read from the fitted curve at half-maximal effect
# Conditions: ERR reporter cell line, luciferase antagonist mode, 18 h; series mostly up to 92.4 µM
# Procedure, shortened: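 First, 2,000 ERR cells per well were plated and held 6 h at 37 C/5% CO2. Next, compounds in DMSO were pinned in and left 18 h at 37 C. Finally, ONE-Glo was added and luminescence read after 30 min at room temperature.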
row,Compound,Potency
1,Brc1ccc(Oc2ccc(Br)cc2Br)c(Br)c1,inactive
2,Oc1cc(Cl)cc(Cl)c1,61.8 µM (active)
3,CNC(=O)O/N=C(\C)C(C)S(C)(=O)=O (stereo not given),inactive
4,Fc1ccc(C(OCCN2CCN(CCCc3ccccc3)CC2)c2ccc(F)cc2)cc1,6.68 µM (active)
5,CCOC(=O)CCN(SN(C)C(=O)Oc1cccc2c1OC(C)(C)C2)C(C)C,61.1 µM (active)
6,COc1nc(C)nc(NC(=O)NS(=O)(=O)c2ccccc2Cl)n1,inactive
7,CNC(=O)Oc1cc(C)cc(C(C)C)c1,inactive
8,O=c1c2ccccc2c(=O)c2c1cc(Cl)c1[nH]c3c([nH]c12)c(Cl)cc1c(=O)c2ccccc2c(=O)c13,inactive
9,O=Cc1ccccc1,inactive

# Assay: qHTS assay to identify small molecule agonists of the estrogen related receptor (ERR) signaling pathway from Tox21 library (AID 1224849; calls by dose curve; also: nearly all actives have a fitted effect of over 15% in size)
# Conditions: ERR reporter cell line, ONE-Glo luciferase, 18 h; at 92.4 µM (top of the series) unless noted
# Procedure, shortened: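 Cells carrying the ERR reporter were plated and allowed to settle for 6 h, exposed to library compounds for 18 h at 37 C, then lysed with ONE-Glo and luminescence measured.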
row,Compound,"activity change, positive = activation"
1,Brc1ccc(Oc2ccc(Br)cc2Br)c(Br)c1,13%
2,Oc1cc(Cl)cc(Cl)c1,-48.8%
3,CNC(=O)O/N=C(\C)C(C)S(C)(=O)=O (stereo not given),7.13% [at 872 µM]
4,Fc1ccc(C(OCCN2CCN(CCCc3ccccc3)CC2)c2ccc(F)cc2)cc1,-58.9% [at 42.5 µM]
5,CCOC(=O)CCN(SN(C)C(=O)Oc1cccc2c1OC(C)(C)C2)C(C)C,-43.3%
6,COc1nc(C)nc(NC(=O)NS(=O)(=O)c2ccccc2Cl)n1,7.61%
7,CCOP(=S)(OCC)Oc1cc(C)nc(N(CC)CC)n1,-21.1%
8,CNC(=O)Oc1cc(C)cc(C(C)C)c1,10.3%
9,O=c1c2ccccc2c(=O)c2c1cc(Cl)c1[nH]c3c([nH]c12)c(Cl)cc1c(=O)c2ccccc2c(=O)c13,-7.42%
10,CCOP(=S)(OCC)SC(CCl)N1C(=O)c2ccccc2C1=O (stereo not given),-14.9%
11,O=Cc1ccccc1,7.55%

# Assay: qHTS RealTime-Glo MT Cell Viability Assay in HepG2 cells - 24 hour (AID 1224867); also: nearly all actives have a fitted effect of over 50% in size; also: potency is read from the fitted curve at half-maximal effect
# Conditions: RealTime-Glo luminescence; series mostly up to 76.8 µM
# Procedure, shortened: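 Cell number in HepG2 cultures estimated from NanoLuc luminescence generated by metabolic reduction of a prosubstrate by living cells. The homogeneous, nonlytic format allowed repeated reads at 0, 8, 16, 24, 32 and 40 h of compound exposure.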
row,Compound,Potency
1,Brc1ccc(Oc2ccc(Br)cc2Br)c(Br)c1,inactive
2,CC[C@H](C)[C@H]1O[C@]2(C=C[C@@H]1C)C[C@@H]1C[C@@H](C/C=C(\C)[C@@H](O[C@H]3C[C@H](OC)[C@@H](O[C@H]4C[C@H](OC)[C@@H](NC)[C@H](C)O4)[C@H](C)O3)[C@@H](C)/C=C/C=C3\CO[C@@H]4[C@H](O)C(C)=C[C@@H](C(=O)O1)[C@]34O)O2,9.77 µM (active)
3,CSC(=O)c1c(C(F)F)nc(C(F)(F)F)c(C(=O)SC)c1CC(C)C,inactive
4,Oc1cc(Cl)cc(Cl)c1,inactive
5,CNC(C)(C)Cc1ccccc1,inactive
6,CC(C)[C@@H](Nc1ccc(C(F)(F)F)cc1Cl)C(=O)OC(C#N)c1cccc(Oc2ccccc2)c1 (stereo not given in full),inactive
7,Cc1ccc([N+](=O)[O-])[c]2c1[O][Hg]2,2.39 µM (active)
8,CC(C)N(C(=O)SC/C(Cl)=C/Cl)C(C)C,inactive
9,C[C@]12CC[C@H]3[C@@H](CCC4=CC(=O)CC[C@@H]43)[C@@H]1CC[C@@H]2OC(=O)CCc1ccco1,inactive
10,CNC(=O)O/N=C(\C)C(C)S(C)(=O)=O (stereo not given),inactive
11,CC1(C)[C@H](/C=C2\CCSC2=O)[C@@H]1C(=O)OCc1coc(Cc2ccccc2)c1,inactive
12,Fc1ccc(C(OCCN2CCN(CCCc3ccccc3)CC2)c2ccc(F)cc2)cc1,23.9 µM (active)
13,CC(C)C(Nc1ccc(C(F)(F)F)cc1Cl)C(=O)OC(C#N)c1cccc(Oc2ccccc2)c1 (stereo not given),inactive
14,N#CSCc1ccccc1,inactive
15,CN(C)C(=S)SSC(=S)N(C)C,54.2 µM (active) and 436 nM (active) and 379 nM (active)
16,c1csc(-c2ccc(-c3cccs3)s2)c1,inactive
17,COP(=S)(NC(C)C)Oc1ccc(C)cc1[N+](=O)[O-] (stereo not given),inactive
18,CC(=O)C(Cl)C(=O)N(C)C (stereo not given),inactive
19,CCOC(=O)CCN(SN(C)C(=O)Oc1cccc2c1OC(C)(C)C2)C(C)C,inactive
20,COc1nc(C)nc(NC(=O)NS(=O)(=O)c2ccccc2Cl)n1,inactive
21,c1ccc2nc(N3CCNCC3)ccc2c1,inactive
22,CCCCC(CC)COC(=O)OOC(C)(C)C (stereo not given),inactive
23,COc1ccc2c(c1OC)C(=O)O[C@@H]2[C@H]1c2cc3c(cc2CCN1C)OCO3,inactive
24,CCOP(=O)(Sc1ccccc1)Sc1ccccc1,inactive
25,CCOC(=O)Cc1ccccc1,inactive
26,CNC(=O)Oc1cc(C)cc(C(C)C)c1,inactive
27,O=c1c2ccccc2c(=O)c2c1cc(Cl)c1[nH]c3c([nH]c12)c(Cl)cc1c(=O)c2ccccc2c(=O)c13,inactive
28,CCOP(=S)(OCC)SC(CCl)N1C(=O)c2ccccc2C1=O (stereo not given),inactive
29,O=Cc1ccccc1,inactive
30,CCNc1nc(NC(C)C(C)C)nc(SC)n1 (stereo not given),inactive
